# PubChem BioAssay AID1851 (National Center for Advancing Translational Sciences (NCATS), 2009)
# The campaign covered roughly 16,000 compounds. About 5,700 (36%) were called active. Roughly 24% stayed inconclusive and do not appear here. The call rests on the fitted dose curve; in most records, active means well fitted curve in the direction sought with a large enough effect; inconclusive means small, poorly fitted or top-dose-only effect, or effect the other way; inactive means no such curve, though single readings can be large or run the other way. The list shows a part of the results.
# Biological target: Cytochrome P450 1A2 (Homo sapiens) (UniProt P05177)
# Sequence (P05177 whole entry, looked up): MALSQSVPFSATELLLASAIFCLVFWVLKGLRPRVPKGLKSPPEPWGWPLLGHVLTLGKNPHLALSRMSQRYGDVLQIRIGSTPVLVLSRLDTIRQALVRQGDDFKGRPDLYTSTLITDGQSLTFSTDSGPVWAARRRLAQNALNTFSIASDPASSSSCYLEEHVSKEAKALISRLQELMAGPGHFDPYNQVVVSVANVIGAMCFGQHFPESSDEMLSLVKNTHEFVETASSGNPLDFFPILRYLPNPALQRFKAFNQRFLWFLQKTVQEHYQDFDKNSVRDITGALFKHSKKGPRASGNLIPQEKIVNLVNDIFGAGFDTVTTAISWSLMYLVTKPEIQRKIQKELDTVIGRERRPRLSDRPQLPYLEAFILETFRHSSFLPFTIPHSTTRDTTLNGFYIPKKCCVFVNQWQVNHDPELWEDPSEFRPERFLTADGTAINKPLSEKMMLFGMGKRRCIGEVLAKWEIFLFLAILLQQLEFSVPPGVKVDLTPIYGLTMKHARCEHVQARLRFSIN
# Test: Cytochrome panel assay with activity outcomes
# Settings: recombinant CYP, pro-luciferin dealkylation, luminescence, p450-cyp1a2; series mostly up to 57.1 µM; activity, negative = inhibition: at the top concentration
# On the % scale 0 is the no-effect control and ±100 the full control effect.
Compound,"activity, negative = inhibition",AC50
CCN(CC)C1=NC(=[N+](CC)CC)c2ccccc21,,15800 nM (active)
C[C@@]12CC[C@H](O[C@@H]3O[C@H](CO)[C@@H](O)[C@H](O)[C@@H]3O)C[C@@H]1CC[C@H]1[C@H]2CC[C@@]2(C)[C@@H](C3=CCOC3=O)CC[C@]12O,-11.7% [at 11.4 µM] (inactive),
C[C@H]1CC[C@@]2(NC1)O[C@@H]1C[C@@H]3[C@@H]4CC=C5C[C@@H](O)CC[C@]5(C)[C@@H]4CC[C@]3(C)[C@H]1[C@@H]2C,-1.04% [at 11.4 µM] (inactive),
C(=NC12CN3CN(CN(C3)C1)C2)c1cccs1,3.17% (inactive),
CN1C(=O)CCS(=O)(=O)[C@H]1c1ccc(Cl)cc1,-10.6% (inactive),
O=C(CCCN1CCC(n2c(=O)[nH]c3ccccc32)CC1)c1ccc(F)cc1,-11% [at 25.6 µM] (inactive),
C[C@@H]1O[C@H](C[N+](C)(C)C)CS1,0.254% (inactive),
COc1cc2c(cc1OC)[C@@]13CCN4CC5=CCO[C@H](CC(=O)O)[C@@H]([C@H]1N2)[C@H]5C[C@H]43,-21.3% [at 11.4 µM] (inactive),
C[C@H](CCC(=O)O)[C@H]1CC[C@]2(C)[C@@H]3C(=O)C[C@H]4C(C)(C)[C@@H](O)CC[C@]4(C)[C@H]3C(=O)C[C@@]12C,-10.7% [at 11.4 µM] (inactive),
CNC(=O)Oc1ccc2c(c1)[C@@]1(C)CCN(C)[C@@H]1N2C,-6.82% [at 25.6 µM] (inactive),
Cc1cc[c]([Sb]2[O][C@H]([C@H](O)[C@H](O)C(=O)O)[C@@H](CO)[O]2)cc1,-11.9% [at 11.4 µM] (inactive),
C[C@]12CC[C@H]3c4ccc(O)cc4CC[C@@H]3[C@H]1CC[C@@H]2OP(=O)(O)O,-11.2% [at 2.29 µM] (inactive),
COc1ccc(NC(=O)N2CC[C@@]3(CCCN(C(=O)Oc4ccccc4)C3)C2)cc1,-7.09% (inactive),
NC(=O)c1ccc(C(=O)Nc2ccc([As](=O)(O)O)cc2)cc1,-13.8% [at 2.29 µM] (inactive),
COc1cc([C@H]2c3cc4c(cc3[C@@H](O)[C@@H]3COC(=O)[C@H]23)OCO4)cc(OC)c1OC,-17.3% (inactive),
O=C(O)c1cc(N=Nc2ccc([As](=O)(O)O)cc2)ccc1O,-9.91% [at 11.4 µM] (inactive),
Cc1nc2sccc2c(=O)n1-c1ccccc1Cl,-11.7% (inactive),
O=C(O)[C@H]1[C@H](C(=O)O)[C@H]2CC[C@@H]1O2,2.38% (inactive),
CS(=N)(=O)CC[C@H](N)P(=O)(O)O (some centres not stated),-13.9% [at 11.4 µM] (inactive),
Nc1ccncc1,-10.7% (inactive),
Fc1ccc(CCNCc2ccc(Cl)c(Cl)c2)cc1,,2240 nM (active)

Compound,"activity, negative = inhibition",AC50
CC(C)c1ccc(C(c2c(O)c3ccccc3oc2=O)c2c(O)c3ccccc3oc2=O)cc1,-18.8% [at 2.29 µM] (inactive),
OCc1cnc[nH]1,2.94% (inactive),
CCN1CCN(S(=O)(=O)c2ccc(Cl)nc2)CC1,9.49% (inactive),
CC1=NCCc2c1[nH]c1cc(O)ccc21,,12600 nM (active)
CCCCC/C=C\C/C=C\C/C=C\C/C=C\CCCC(=O)NCC(=O)O,-16.2% (inactive),
c1ccc(CN2CCCC3(CCNCC3)C2)cc1,-1.46% (inactive),
CC[C@]1(C2=NCCN2)Cc2ccccc2O1,-6.04% (inactive),
COC(=O)Nc1nc2ccc(C(=O)c3cccs3)cc2[nH]1,,1580 nM (active)
COc1ccc2[nH]c(C(=O)c3ccccc3)cc2c1,,100 nM (active)
CN1C(=O)CCS(=O)(=O)[C@@H]1c1ccc(Cl)cc1,18.2% [at 25.6 µM] (inactive),
Cc1ncc([N+](=O)[O-])n1CCN=[N+]=[N-],-9.71% [at 11.4 µM] (inactive),
C[C@@H]1[C@@H](C)N1C[C@H](O)Cn1ccnc1[N+](=O)[O-] (some centres not stated),-13.2% [at 11.4 µM] (inactive),
COc1cc2ccccc2c2cc([N+](=O)[O-])oc12,,126 nM (active)
COc1ccc2c(c1)[C@]13CCCC[C@@H]1[C@H](C2)NCC3,3.59% (inactive),
CCC1=C(C[C@H]2NCCc3ccccc32)C[C@@H]2c3cc(OC)c(OC)cc3CCN2C1,-7.08% [at 11.4 µM] (inactive),
Cc1cc2c(C(F)(F)F)cc(=O)oc2c2c1NCCC2,,100 nM (active)
Cc1c(C(=O)c2ccc3ccccc3c2)c2cccc3c2n1[C@H](CN1CCOCC1)CO3,-21.2% (inactive),
N[C@@H](Cn1ccc(=O)n(Cc2ccc(C(=O)O)cc2)c1=O)C(=O)O,-15.7% (inactive),
O=[As](O)(O)c1ccc2nc3cc([As](=O)(O)O)ccc3nc2c1,-15.1% [at 11.4 µM] (inactive),
COc1cc(OC)c(/C=C2/C(=O)Nc3ccccc32)c(OC)c1,,501 nM (active)
CNC(=O)OCC[N+](C)(C)C,10.7% (inactive),

Compound,"activity, negative = inhibition",AC50
O=C(NCP(=O)(O)O)c1cccnc1,-11.9% [at 11.4 µM] (inactive),
CC(N)Cc1ccccc1Sc1ccc(O)cc1 (configuration not stated),-12.6% (inactive),
c1cncc(CNc2cc(-c3ccc4c(c3)OCO4)ncn2)c1,,251 nM (active)
c1ccc([C@H]2CNCc3ccccc32)cc1,-3.66% (inactive),
O=C(O)[C@@H](O)[C@@H](O)[C@@H]1[O][Sb][O][C@@H]1CO,-5.14% [at 2.29 µM] (inactive),
C[C@@H](N)Cn1ccc2cc(F)c(Cl)cc21,,50.1 nM (active)
CCN(CC)C(=O)N[C@@H]1C[C@H]2c3cccc4[nH]cc(c34)C[C@@H]2N(C)C1,,inactive
Cn1c[n+](C)cc1C(O)c1ccccc1 (configuration not stated),1.79% (inactive),
NC1=Nc2ccccc2Oc2ccccc21,,12600 nM (active)
c1ccc(N2CC[C@@]3(CCCNC3)C2)nc1,3.64% (inactive),
CCCC[N+]12CCC(CC1)C(C(=O)c1cccs1)C2 (configuration not stated),1.98% (inactive),
CN1CC[C@@]2(CCCN(C(=O)c3csnn3)C2)C1,7.43% (inactive),
C[C@]12N[C@H](Cc3ccccc31)c1ccccc12,,inactive
O=c1cccc2n1CC1CNC[C@H]2C1,-5.12% [at 25.6 µM] (inactive),
CCNC(=O)[C@@H]1O[C@@H](n2cnc3c(N)ncnc32)[C@@H](O)[C@H]1O,4.94% (inactive),
CN1CC[C@@]2(CCCN(C(=O)c3ccncc3)C2)C1,2.09% (inactive),
COc1ccc(Cl)cc1NC(=O)NCCCl,,2820 nM (active)
CCOC(=O)[C@@H]1[C@@H]2c3ccccc3-c3ccccc3[C@H]2C[C@H]1O,,631 nM (active)
O=[N+]([O-])c1ccc(N2CCNCC2)cc1NC1CC1,,708 nM (active)
OC(c1ccccc1)(c1ccccc1)C1CCCN1 (configuration not stated),,15800 nM (active)
